Measured values reported in PubChem BioAssay (NCI).
Compounds without any hit were thinned out: in the full panel of roughly 83,000, 20% have a hit.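 A percent growth of 40 corresponds to 60% growth inhibition; 0 means no net growth; -100 means all cells died. Active threshold: below 10.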 Active and inactive are the calls of the source.

test system: T-47D breast; assay: NCI-60 one-dose screen, 48 h (100 = growth as untreated, 0 = no growth, -100 = all killed); settings: 10 µM

Row | Compound | growth
1 | C/C=C/C1=CN2C(=O)c3cc(OC4OC(C)C(NC)C(C)(O)C4O)c(C)c(O)c3N=C[C@@H]2C1 (stereo not given in full) | -8.27% (active)
2 | CNC(=O)c1c(I)c(NC(C)=O)c(I)c(C(=O)O)c1I | 117% (inactive)
3 | COc1ccc(Nc2cnc3cc(NS(=O)(=O)c4ccc(C)cc4)ccc3n2)cc1 | 94.4% (inactive)
4 | COc1cc(-c2nn(-c3ccc(NC(=O)NCCCNC(=O)c4ccccc4)cc3)cc2-c2ccncc2)ccc1Cl | 67.5% (inactive)
5 | OCC1OC(n2ccc3c(NO)ncnc32)C(O)C1O (stereo not given) | -18.9% (active)
6 | C[C@]12CC[C@@H]3c4ccc(OS(=O)(=O)O)cc4CC[C@H]3[C@@H]1CC[C@@H]2NS(=O)(=O)c1ccc(-c2ccccc2)cc1 | 49.8% (inactive)
7 | CCN1CCN(CCC(=O)Nc2cccc(-n3cc(-c4ccncc4)c(-c4ccc(Cl)c(OC)c4)n3)c2)CC1 | 38.8% (inactive)
8 | COc1ccc(-c2nnc(SCC(=O)Nc3ccc(C(=O)/C=C/c4ccccc4)cc3)n2-c2ccccc2)cc1OC | 72.9% (inactive)

test system: BT-549 breast; assay: as above; settings: 10 µM

Row | Compound | growth
9 | COc1ccc(-c2onc(N)c2-c2cc(OC)c3c(c2)OCO3)cc1 | 42.6% (inactive)
10 | C[C@]12CC[C@@H]3c4ccc(O)cc4CC[C@H]3[C@@H]1CC[C@@H]2NS(=O)(=O)c1ccc(C(F)(F)F)cc1 | 59% (inactive)
11 | O=C(CSc1nnc(-c2ccc(Cl)cc2)o1)Nc1ccc(C(=O)/C=C/c2ccc(Cl)cc2)cc1 | 133% (inactive)
12 | Cc1cc(CCNC=O)c(C)c2c1sc1ccccc12 | 96.9% (inactive)
13 | COc1cc2cc(Oc3ccc(NC(=O)c4ccc(Cl)c(C(F)(F)F)c4)cc3)c(C)nc2cc1OC | 20.8% (inactive)
14 | CC(C)(C)c1ccc(S(=O)(=O)N[C@H]2CC[C@H]3[C@@H]4CCc5cc(O)ccc5[C@H]4CC[C@]23C)cc1 | 43.9% (inactive)
15 | COc1cc2cc(Oc3ccc(NC(=O)c4cccc(C(F)(F)F)c4)cc3)c(C)nc2cc1OC | 16.3% (inactive)
16 | COc1ccc(/C=C2\CCCC3=C2NC(N)=NC3c2ccc(OC)c(OC)c2)cc1OC (stereo not given) | 36.1% (inactive)
17 | Cc1c(Cl)cccc1NC(=O)CN1CCOCC1 | 97.4% (inactive)
18 | CC(C)(C)OC(=O)N1CCc2c(sc3ncnc(N/N=C/c4ccc(Br)cc4)c23)C1 | 74.9% (inactive)
19 | CCCCc1oc2ccccc2c1C(=O)c1cc(I)c(OCCN(CC)CC)c(I)c1 | -50% (active)
20 | CCc1c2c(nc3ccc(OC(=O)N4CCC(N5CCCCC5)CC4)cc13)-c1cc3c(c(=O)n1C2)COC(=O)[C@]3(O)CC | 22.1% (inactive)
21 | NS(=O)(=O)Oc1ccc(-c2ccc3sccc3c2)cc1 | 91.1% (inactive)
22 | O=C(Nc1ccc(OS(=O)(=O)c2ccccc2)cc1)C1CCCCC1 | 84% (inactive)
23 | S=c1cnc2ccccc2[nH]1 | 103% (inactive)
24 | COc1cc(-c2nn(-c3cccc(NC(=O)NCCNC(=O)c4cccc(C(F)(F)F)c4)c3)cc2-c2ccncc2)ccc1Cl | 14.2% (inactive)
25 | C[C@@H](O)[C@H]1C(=O)N2C(C(=O)O)=C(SCCN=CN)C[C@H]12 | 18.9% (inactive)
26 | CC[C@@H](C(=O)[C@@H](C)[C@@H](O)[C@H](C)[C@@H]1O[C@@H]([C@@H](CC)C(=O)O)CC[C@@H]1C)C1O[C@]2(C=CC(=O)[C@]3(CC[C@@](C)([C@H]4CC[C@](O)(CC)[C@H](C)O4)O3)O2)[C@H](C)C[C@@H]1C (stereo not given in full) | 34.2% (inactive)
27 | CCC(c1ccc(OC)cc1)C(CC)c1ccc(O)c(CN2CCN(C)CC2)c1 (stereo not given) | 76.9% (inactive)
28 | COc1ccc(C(=O)N2C=Cc3ccccc3C2C#N)cc1 (stereo not given) | 103% (inactive)
29 | Cc1cc(SC#N)cc(C(C)(C)C)c1O | 87.3% (inactive)
30 | COc1ccc(-c2n[nH]nc2-c2cc(OC)c3c(c2OC)OCO3)cc1 | 16.8% (inactive)
31 | CN1C(C(=O)Nc2ccccn2)=C(O)c2sc(Cl)cc2S1(=O)=O | 108% (inactive)
32 | Clc1ccc2c(c1)C(N1CCNCC1)=Nc1ccccc1O2 | 72.9% (inactive)
33 | CC(C)(C)c1ccc(S(=O)(=O)N[C@H]2CC[C@H]3[C@@H]4CCc5cc(O)c([N+](=O)[O-])cc5[C@H]4CC[C@]23C)cc1 | 67.7% (inactive)
34 | COc1cc(-c2csc(NC(=O)Nc3ccc(Cl)c(C(F)(F)F)c3)n2)cc(OC)c1OC | -13% (active)
35 | Brc1ccc2c(c1)-c1ccccc1C1=NCCN12 | 11% (inactive)
